This passage reports binding signal results from PMC7862700, “An all-to-all approach to the identification of sequence-specific readers for epigenetic DNA modifications on cytosine”.

Holding throughout (test): DAPPL (digital affinity profiling via proximity ligation, sequencing); 10 mM Tris-HCl pH 7.5, 50 mM NaCl, 1 mM DTT, 4% glycerol, room temperature, 30 min; GST-TFs on glutathione beads, 16-mer random dsDNA library, 0.1% formaldehyde crosslink after washing; high values mean tight binding
Holding throughout (details): protein: recombinant; tags: N-terminal GST; dsDNA, one strand shown

One experiment addresses T1, ELK1 (Homo sapiens, UniProt P19419 1-428).
T1 sequence: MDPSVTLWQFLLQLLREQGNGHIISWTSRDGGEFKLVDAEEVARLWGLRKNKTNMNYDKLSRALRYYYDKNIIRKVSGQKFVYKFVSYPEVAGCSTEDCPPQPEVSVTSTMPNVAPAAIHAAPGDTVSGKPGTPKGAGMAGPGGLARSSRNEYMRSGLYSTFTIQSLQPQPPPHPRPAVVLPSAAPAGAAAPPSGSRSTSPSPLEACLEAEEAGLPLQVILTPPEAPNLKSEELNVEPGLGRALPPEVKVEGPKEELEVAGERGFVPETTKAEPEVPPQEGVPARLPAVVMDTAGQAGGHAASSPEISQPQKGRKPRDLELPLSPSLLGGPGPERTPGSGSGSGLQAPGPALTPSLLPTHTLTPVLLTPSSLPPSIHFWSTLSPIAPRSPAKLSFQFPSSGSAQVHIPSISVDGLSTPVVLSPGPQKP
The method, boiled down:
(§1)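 GST fusions of human transcription factors were expressed in yeast and captured with glutathione beads. Once given DNA barcodes and pooled alongside a tag-only sample, they were incubated for 30 min at room temperature with 200 nmole of a random double-stranded 16-mer DNA library in Tris/NaCl/DTT/glycerol buffer, then washed, crosslinked (0.1% formaldehyde), proximity-ligated, PCR-amplified and sequenced on an Illumina NextSeq500. The binding signal of each hexamer is its read frequency for a factor divided by its frequency for the tag-only sample.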

The target in another experiment is T2, GABPA (Homo sapiens, UniProt Q06546 1-454).
T2 sequence: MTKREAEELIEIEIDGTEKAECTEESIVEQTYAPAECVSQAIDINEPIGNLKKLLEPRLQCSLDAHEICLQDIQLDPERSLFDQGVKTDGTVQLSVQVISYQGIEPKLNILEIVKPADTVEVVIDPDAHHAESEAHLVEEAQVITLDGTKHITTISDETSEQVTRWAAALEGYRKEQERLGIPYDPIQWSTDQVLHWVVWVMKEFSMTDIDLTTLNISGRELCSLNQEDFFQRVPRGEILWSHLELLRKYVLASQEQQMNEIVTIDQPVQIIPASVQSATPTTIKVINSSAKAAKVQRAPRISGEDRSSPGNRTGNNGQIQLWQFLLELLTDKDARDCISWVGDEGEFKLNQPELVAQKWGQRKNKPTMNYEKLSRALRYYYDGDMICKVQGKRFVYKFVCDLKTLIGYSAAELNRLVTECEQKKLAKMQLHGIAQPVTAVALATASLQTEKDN
The method, boiled down:
as §1

A further experiment deals with T3, ERG (Homo sapiens, UniProt P11308 1-479).
T3 sequence: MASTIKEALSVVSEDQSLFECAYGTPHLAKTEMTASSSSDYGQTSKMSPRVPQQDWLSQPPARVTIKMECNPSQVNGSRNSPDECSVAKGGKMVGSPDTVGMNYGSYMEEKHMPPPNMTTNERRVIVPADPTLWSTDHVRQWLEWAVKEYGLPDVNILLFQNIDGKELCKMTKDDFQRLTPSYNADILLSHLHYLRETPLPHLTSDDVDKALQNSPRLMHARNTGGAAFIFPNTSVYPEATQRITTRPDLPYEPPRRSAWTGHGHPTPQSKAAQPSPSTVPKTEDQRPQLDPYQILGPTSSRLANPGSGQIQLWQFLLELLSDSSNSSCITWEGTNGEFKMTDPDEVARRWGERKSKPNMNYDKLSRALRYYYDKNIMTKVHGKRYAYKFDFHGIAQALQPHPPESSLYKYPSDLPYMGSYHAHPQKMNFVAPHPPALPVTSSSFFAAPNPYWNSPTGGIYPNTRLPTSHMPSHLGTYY
The essentials:
as §1

A further experiment concerns the target ELF1 (Homo sapiens, UniProt P32519 1-619). The essentials: as §1
A further experiment has as its target SPIB (Homo sapiens, UniProt Q01892 1-262). The essentials: as §1
The target of a further experiment is T4, FEV (Homo sapiens, UniProt Q99581 1-238).
T4 sequence: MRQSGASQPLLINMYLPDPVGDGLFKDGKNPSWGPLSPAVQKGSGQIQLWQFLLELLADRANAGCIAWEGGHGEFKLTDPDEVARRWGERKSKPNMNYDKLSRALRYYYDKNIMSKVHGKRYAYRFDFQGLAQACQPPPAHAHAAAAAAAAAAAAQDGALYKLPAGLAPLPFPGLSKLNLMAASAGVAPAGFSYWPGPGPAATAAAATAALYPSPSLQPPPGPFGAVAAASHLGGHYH
The method, boiled down:
as §1

A further experiment concerns the target ETV5 (Homo sapiens, UniProt P41161 1-510). The essentials:
as §1

The target in another experiment is ELF4 (Homo sapiens, UniProt Q99607 1-663). The essentials:
as §1

In a further experiment the target is T5, ETV2 (Homo sapiens, UniProt O00321 1-342).
T5 sequence: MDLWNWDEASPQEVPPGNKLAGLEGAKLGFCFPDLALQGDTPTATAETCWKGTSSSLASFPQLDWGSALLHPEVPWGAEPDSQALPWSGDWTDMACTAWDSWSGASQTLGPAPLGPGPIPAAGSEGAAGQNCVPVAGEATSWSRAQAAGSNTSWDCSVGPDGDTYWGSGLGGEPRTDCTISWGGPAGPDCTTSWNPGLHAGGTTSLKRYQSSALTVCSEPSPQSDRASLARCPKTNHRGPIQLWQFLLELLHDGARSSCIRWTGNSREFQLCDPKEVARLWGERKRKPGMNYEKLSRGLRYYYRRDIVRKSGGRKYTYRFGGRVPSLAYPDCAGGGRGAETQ
The essentials:
as §1

For another experiment, the target named is T6, ELF3 (Homo sapiens, UniProt P78545 1-371).
T6 sequence: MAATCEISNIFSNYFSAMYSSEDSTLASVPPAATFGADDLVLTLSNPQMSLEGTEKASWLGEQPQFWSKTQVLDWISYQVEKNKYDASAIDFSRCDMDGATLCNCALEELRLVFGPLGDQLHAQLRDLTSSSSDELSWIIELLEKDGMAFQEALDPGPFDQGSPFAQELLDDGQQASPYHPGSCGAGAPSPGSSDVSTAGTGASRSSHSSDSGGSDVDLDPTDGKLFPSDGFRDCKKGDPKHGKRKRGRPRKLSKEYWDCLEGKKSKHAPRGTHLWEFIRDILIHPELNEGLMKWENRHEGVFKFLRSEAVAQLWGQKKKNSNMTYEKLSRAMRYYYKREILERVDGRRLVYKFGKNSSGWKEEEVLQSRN
The essentials:
as §1

The target of the next experiment is T7, ERF (Homo sapiens, UniProt P50548 1-548).
T7 sequence: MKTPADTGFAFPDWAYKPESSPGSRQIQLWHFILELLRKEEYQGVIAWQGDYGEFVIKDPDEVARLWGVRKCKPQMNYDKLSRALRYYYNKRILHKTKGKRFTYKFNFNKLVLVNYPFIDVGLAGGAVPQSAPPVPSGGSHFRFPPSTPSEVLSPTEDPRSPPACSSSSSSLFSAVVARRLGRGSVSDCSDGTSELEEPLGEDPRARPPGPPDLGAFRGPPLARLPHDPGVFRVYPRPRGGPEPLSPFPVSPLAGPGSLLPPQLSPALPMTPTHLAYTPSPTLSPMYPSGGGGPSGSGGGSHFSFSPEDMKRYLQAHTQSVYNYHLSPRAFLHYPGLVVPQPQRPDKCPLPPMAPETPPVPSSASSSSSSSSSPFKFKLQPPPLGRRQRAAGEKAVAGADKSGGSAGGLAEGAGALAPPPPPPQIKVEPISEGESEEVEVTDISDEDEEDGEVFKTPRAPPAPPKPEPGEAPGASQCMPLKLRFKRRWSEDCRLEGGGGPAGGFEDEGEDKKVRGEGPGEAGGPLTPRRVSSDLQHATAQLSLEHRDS
The method, boiled down:
as §1

The target in the next experiment is T8, ETV3L (Homo sapiens, UniProt Q6ZN32 1-361).
T8 sequence: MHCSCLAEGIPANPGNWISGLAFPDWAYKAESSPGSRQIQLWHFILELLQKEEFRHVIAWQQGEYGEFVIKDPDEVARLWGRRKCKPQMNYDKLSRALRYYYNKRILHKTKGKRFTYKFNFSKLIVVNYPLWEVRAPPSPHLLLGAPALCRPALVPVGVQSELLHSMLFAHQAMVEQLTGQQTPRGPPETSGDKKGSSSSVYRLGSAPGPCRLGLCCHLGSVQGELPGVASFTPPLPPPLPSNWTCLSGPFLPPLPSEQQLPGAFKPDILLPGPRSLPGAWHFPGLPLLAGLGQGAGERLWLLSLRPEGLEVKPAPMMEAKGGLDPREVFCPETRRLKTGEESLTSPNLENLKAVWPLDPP
The method, boiled down:
as §1

The target in a further experiment is T9, ETS2 (Homo sapiens, UniProt P15036 1-469).
T9 sequence: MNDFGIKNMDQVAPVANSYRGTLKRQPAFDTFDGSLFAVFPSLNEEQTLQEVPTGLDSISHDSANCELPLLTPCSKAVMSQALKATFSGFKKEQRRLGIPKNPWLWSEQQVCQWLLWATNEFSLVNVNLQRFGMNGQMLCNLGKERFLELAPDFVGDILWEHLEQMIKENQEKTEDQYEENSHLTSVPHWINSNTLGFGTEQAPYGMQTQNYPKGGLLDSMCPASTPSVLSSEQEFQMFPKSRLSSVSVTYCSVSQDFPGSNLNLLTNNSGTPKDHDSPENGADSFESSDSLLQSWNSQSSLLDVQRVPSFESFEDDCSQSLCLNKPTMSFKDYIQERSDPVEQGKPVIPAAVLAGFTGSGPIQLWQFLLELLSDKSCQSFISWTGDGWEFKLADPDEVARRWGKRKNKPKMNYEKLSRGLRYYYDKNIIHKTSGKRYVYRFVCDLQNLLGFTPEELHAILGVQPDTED
The essentials:
as §1

The next experiment deals with T10, SPDEF (Homo sapiens, UniProt O95238 1-335).
T10 sequence: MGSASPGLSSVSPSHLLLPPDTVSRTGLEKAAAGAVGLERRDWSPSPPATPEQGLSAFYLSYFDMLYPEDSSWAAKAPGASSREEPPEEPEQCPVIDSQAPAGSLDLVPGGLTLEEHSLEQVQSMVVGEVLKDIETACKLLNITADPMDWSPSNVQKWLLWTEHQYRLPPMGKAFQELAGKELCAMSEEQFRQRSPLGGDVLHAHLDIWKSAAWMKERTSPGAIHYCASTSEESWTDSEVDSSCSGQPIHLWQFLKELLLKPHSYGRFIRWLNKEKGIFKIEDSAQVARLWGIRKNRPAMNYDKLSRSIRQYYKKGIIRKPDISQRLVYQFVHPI
The essentials: as §1

Another experiment concerns the target T11, ETV7 (Homo sapiens, UniProt Q9Y603 1-341).
T11 sequence: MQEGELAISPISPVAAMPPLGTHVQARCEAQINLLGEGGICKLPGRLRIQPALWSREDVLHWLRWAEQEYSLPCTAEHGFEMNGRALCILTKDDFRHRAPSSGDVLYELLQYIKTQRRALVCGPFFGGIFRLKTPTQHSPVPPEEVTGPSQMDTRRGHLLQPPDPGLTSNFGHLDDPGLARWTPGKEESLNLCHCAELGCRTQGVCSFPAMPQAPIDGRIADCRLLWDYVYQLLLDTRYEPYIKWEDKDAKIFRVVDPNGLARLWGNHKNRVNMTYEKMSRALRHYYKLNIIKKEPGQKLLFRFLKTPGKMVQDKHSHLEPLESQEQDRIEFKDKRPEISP
The method, boiled down: as §1

The target in a further experiment is T12, ETV3 (Homo sapiens, UniProt P41162-2 1-143).
T12 sequence: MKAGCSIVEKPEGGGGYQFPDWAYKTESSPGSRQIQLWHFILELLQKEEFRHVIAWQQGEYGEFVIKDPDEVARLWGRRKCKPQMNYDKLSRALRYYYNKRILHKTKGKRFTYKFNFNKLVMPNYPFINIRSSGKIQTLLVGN
The method, boiled down:
as §1

The next experiment deals with ETV6 (Homo sapiens, UniProt P41212 1-452). The method, boiled down:
as §1

Sequence of ELF4 (Q99607 whole entry): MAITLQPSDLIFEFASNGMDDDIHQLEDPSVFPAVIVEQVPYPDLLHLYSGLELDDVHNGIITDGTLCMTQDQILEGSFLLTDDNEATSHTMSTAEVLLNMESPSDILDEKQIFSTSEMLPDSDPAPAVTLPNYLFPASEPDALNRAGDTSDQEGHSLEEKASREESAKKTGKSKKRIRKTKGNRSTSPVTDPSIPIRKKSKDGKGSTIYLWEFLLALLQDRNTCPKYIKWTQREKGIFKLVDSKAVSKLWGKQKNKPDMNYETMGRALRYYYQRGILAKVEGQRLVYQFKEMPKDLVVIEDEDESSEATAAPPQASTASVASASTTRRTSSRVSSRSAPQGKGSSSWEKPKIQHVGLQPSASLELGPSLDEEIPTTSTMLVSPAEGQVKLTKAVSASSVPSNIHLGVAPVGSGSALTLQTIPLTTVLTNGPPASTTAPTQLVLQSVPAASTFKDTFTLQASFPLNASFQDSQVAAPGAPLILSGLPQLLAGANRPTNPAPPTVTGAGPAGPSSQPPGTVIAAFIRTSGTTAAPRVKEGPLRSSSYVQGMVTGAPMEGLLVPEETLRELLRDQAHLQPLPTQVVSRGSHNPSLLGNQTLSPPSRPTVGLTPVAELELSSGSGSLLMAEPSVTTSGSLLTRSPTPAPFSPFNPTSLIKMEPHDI
Sequence of ETV6 (P41212 whole entry): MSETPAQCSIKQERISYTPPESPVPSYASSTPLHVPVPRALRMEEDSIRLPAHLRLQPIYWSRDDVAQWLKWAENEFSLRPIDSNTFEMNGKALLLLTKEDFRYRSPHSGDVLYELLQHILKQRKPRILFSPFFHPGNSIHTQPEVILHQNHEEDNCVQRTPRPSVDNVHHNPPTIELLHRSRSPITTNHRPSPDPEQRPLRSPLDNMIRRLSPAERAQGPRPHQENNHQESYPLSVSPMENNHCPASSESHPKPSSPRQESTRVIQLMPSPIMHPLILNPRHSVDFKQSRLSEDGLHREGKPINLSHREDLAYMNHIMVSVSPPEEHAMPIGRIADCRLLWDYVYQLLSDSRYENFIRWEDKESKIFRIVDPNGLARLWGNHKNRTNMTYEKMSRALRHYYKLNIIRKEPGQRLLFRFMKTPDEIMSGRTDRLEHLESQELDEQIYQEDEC
Sequence of ELF1 (P32519 whole entry): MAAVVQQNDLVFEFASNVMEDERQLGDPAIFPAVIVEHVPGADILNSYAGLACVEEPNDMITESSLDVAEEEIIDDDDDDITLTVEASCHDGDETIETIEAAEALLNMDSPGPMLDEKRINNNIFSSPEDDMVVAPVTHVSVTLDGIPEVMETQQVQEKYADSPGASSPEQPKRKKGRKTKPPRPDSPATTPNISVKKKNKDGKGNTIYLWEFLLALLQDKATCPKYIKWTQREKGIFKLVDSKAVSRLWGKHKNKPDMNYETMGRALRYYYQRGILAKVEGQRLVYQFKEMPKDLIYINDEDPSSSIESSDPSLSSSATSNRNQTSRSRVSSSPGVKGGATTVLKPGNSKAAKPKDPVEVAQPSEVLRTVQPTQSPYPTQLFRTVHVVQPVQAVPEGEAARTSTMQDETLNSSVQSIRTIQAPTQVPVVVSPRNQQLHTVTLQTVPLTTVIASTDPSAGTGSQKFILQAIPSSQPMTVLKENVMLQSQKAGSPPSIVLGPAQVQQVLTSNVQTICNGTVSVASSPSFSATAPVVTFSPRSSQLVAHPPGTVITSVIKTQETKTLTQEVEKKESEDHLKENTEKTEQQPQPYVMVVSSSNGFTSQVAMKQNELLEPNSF
Sequence of SPIB (Q01892 whole entry): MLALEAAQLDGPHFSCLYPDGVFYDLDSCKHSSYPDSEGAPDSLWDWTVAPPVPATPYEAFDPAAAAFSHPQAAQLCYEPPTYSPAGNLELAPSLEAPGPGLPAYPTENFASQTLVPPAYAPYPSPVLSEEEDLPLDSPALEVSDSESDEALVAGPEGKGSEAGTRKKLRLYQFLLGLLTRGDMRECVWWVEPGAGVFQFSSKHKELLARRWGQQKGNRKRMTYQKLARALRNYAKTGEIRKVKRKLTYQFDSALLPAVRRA
Sequence of ETV5 (P41161 whole entry): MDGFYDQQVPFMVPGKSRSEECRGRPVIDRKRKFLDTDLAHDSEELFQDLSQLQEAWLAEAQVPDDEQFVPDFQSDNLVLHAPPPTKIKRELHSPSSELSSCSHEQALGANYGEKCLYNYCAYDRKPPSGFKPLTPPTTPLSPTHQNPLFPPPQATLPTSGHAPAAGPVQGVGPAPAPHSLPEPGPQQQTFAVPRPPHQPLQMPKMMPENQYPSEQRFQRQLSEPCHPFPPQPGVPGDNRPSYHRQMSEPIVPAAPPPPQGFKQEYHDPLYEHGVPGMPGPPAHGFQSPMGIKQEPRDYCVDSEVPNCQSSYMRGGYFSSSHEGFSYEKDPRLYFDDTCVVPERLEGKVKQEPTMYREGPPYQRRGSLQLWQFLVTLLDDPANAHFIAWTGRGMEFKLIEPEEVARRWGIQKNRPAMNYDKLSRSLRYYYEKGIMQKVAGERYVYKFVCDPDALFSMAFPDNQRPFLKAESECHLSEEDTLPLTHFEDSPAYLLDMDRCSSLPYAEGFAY

In the case of CCGCAG, the binding signal with ELK1 is 1.09 fold enrichment (6-mer frequency, TF over GST control); with GABPA, 1.13 fold enrichment (6-mer frequency, TF over GST control); with ERG, 1.06 fold enrichment (6-mer frequency, TF over GST control); in the experiment with ELF1, 1.01 fold enrichment (6-mer frequency, TF over GST control); with SPIB, 1.21 fold enrichment (6-mer frequency, TF over GST control); with FEV, 1.08 fold enrichment (6-mer frequency, TF over GST control). Further, the binding signal with ETV5 was 1.12 fold enrichment (6-mer frequency, TF over GST control); in the experiment with ELF4, 1.07 fold enrichment (6-mer frequency, TF over GST control); in the experiment with ETV2, 1.22 fold enrichment (6-mer frequency, TF over GST control); in the experiment with ELF3, 1.19 fold enrichment (6-mer frequency, TF over GST control); with ERF it was 1.12 fold enrichment (6-mer frequency, TF over GST control); with ETV3L it was 1.02 fold enrichment (6-mer frequency, TF over GST control). For the same sequence, the binding signal with ETS2 was 1.06 fold enrichment (6-mer frequency, TF over GST control); with SPDEF it was 1.07 fold enrichment (6-mer frequency, TF over GST control); with ETV7, 1.12 fold enrichment (6-mer frequency, TF over GST control); with ETV3, 1.07 fold enrichment (6-mer frequency, TF over GST control); in the experiment with ETV6, 1 fold enrichment (6-mer frequency, TF over GST control).
